The record followed here is ChEMBL document CHEMBL4513216, “Probing the Open Global Health Chemical Diversity Library for Multistage-Active Starting Points for Next-Generation Antimalarials” (ACS Infect Dis, 2020).

Screen size: about 69,000 compounds; about 8,600 (12%) showed an effect of 50% or more. The list comes from a sample in which strong results are over-represented; it also holds similar structures and randomly drawn compounds.

This experiment concerns Plasmodium berghei. Kind of experiment: Screen against P. berghei liver stage (PbLuc), transformed with Luciferase, at 10uM. Format: functional, HepG2. To be noted: tested at 10 uM.
Regarding `O=C(NCC1(COc2cnccn2)C[C@@H](O)[C@@H](O)C1)C1CCCC1` (some centres undefined), the INHIBITION is reported as -15.7%.
Under `CC(=O)c1ccc(N2CCN(C(=O)c3cc(C(C)C)nn3C)CC2)cc1` stands 36.3%.
Under `COc1ccc(CN2CC(n3cccn3)C2)cc1F` stands 4.34%; under `CN(C)CCNC(=O)c1noc2c1CN(C(=O)N(C)C)CC2`, 28.2%; under `COc1c(CNCCc2c[nH]c3ccccc23)c(C)nn1C`, 30.1%.
On to `COc1ccc(-n2cc3nc(N)[nH]cc-3c2=O)cc1Cl`, for which the INHIBITION is 43.3%.
Under `COc1ccc2c(c1)CCN(CCC(=O)NC1CCCCC1)CC2` stands 6.8%; under `CNC(=O)[C@@H]1C[C@@H](n2cc(-c3ccc(Cl)cc3)nn2)CN1`, 43.9%.
Under `Cc1cccc(C2CCCN(S(=O)(=O)c3cccnc3)C2)n1` (centres undefined) stands 19.36%; under `Cc1ccc(CNC(=O)C2=NOC3(CCCNC3)C2)cc1` (centres undefined), -13.1%; under `Cc1ccc2nc(CN3CCC(O)(CN4CCCC4)CC3)cc(O)c2c1`, 69.3%.
To `CCn1ccnc1CN1CCN(CCOc2ccccc2C#N)CC1` belongs 14.1%; to `COCc1cncc2c1CCN(Cc1cccnc1)C2`, 24.8%.
As to `COCCNc1nc(NCCc2ccccc2)nc2nccnc12`, the INHIBITION is reported as -14.9%.
To `Cc1nccn1CCN(C)C(=O)c1cn(CC2CCCCC2)nn1` belongs 41.8%.
To `CCCC(O)CN1CC(C)(C)CN(C(=O)c2ccc(SC)cc2)CC1=O` (centres undefined) belongs 43.4%; to `COCCOCC(=O)N1C[C@@H]2CC[C@H](Oc3ccccc3)[C@@H]2C1`, 7.52%.
To `CN(CC(=O)Nc1cccnc1)CC1CCCN1c1cccnn1` (centres undefined) belongs 53.4%; to `O=C(c1cccc(F)c1)N1CCOC(c2nc(-c3ncccn3)no2)C1` (centres undefined), 13.1%; to `O=C(N1CCOCC1)[C@@]12CCO[C@@H]1CCN(CC1CCC1)C2`, 22.2%.
In the case of `c1ccc(CCCN2CCCN(c3ncnc4[nH]ccc34)CC2)cc1`, the INHIBITION came to 52.7%.
Under `Cn1ncc2c(NC3CCC(N)CC3)nc(C(C)(C)C)nc21` (centres undefined) stands 40.5%; under `Cc1csc(N2CCN(C(=O)Cc3ccc(C)s3)CC2)n1`, -23.8%.
To `NC(=O)C1=NC2=NS(=O)(=O)c3ccccc3N2N1Cc1ccc(Cl)cc1` belongs 59.7%; to `O=C(O)c1cc(S(=O)(=O)Nc2cccc(F)c2F)cc2c1OCCO2`, 22.3%.
Under `COCCN(CCOC)C(=O)c1c[nH]nc1-c1cccc(F)c1` stands -3.24%; under `OC(CN(Cc1ccccc1)Cc1ccon1)c1cccs1` (centres undefined), 70.1%.
Regarding `CN(C)C(=O)CN1CCCC(c2cncc(-c3cccc(Cl)c3)n2)C1` (centres undefined), the INHIBITION is given as 35.2%.
Under `COCCNc1nc2c(c(NCCc3cccs3)n1)CCNCC2` stands 28%; under `Cc1occc1C(=O)N1CCC2(CCCN(Cc3cccs3)C2)C1` (centres undefined), -60.9%; under `OC(COc1ccccc1)CN1CCN(c2nccs2)CC1` (centres undefined), 27.7%.
To `COC(=O)CC(c1cccc(OC(F)F)c1)c1oc(C)cc(=O)c1O` (centres undefined) belongs 21.5%; to `Cc1cc(C)n(C2CCN(c3ncnc4c3CCC4)C2)n1` (centres undefined), 36.1%; to `Cc1nc(C)c(C(=O)N2Cc3ccccc3OCC2Cn2ccnc2)s1` (centres undefined), 51.7%.
On to `c1cnc2c(c1)cc([C@H]1CCCO1)n2CCN1CCCC1`, for which the INHIBITION came out at 17.1%.
To `Cc1cccc(CN2CCOC3(CCCN(CC(=O)N(C)C)C3)C2)n1` (centres undefined) belongs 59.3%; to `Cc1cc(-c2cccc(-c3ccn(CCCO)n3)c2)nc(N(C)C)n1`, -22.8%.
Under `CCOCC1CN(S(=O)(=O)N(C)C)Cc2cnn(CC3CC3)c21` (centres undefined) stands -57.7%; under `Cc1cccc2c(CCNC(=O)NCCC[S+](C)[O-])c[nH]c12` (centres undefined), 51%; under `CC(=O)NCCNC(=O)c1cnc(-c2ccc(C)cc2C)s1`, -74.9%.
Under `OCC1CCN(C[C@@H]2CN(C3Cc4ccccc4C3)C[C@@H]2CO)CC1` stands 48.5%; under `O=C(N1CCOCC1)N1CCC(Nc2ccncn2)CC1`, 29.4%; under `O=C(O)C1CN(c2cncc(Cc3ccccc3)n2)C1`, 8.35%.
Regarding `Cc1cnc(NC(=O)C(C)n2ccc(C(F)(F)F)n2)s1` (centres undefined), the INHIBITION worked out at 49.1%.
To `CNc1cc2c(nn1)CCN(C(=O)c1ccccc1-n1cccn1)C2` belongs 36.8%; to `Cc1ccnc(NC(=O)c2cnc(C3CCCNC3)cn2)c1` (centres undefined), 37.35%; to `O[C@H]1COCCN(Cc2cccc(C(F)(F)F)c2)C1`, -4.82%.
Under `Cc1ccc(S(=O)(=O)NC[C@H]2OC[C@@H](NCc3ccccc3)[C@@H]2O)cc1` stands 20.7%; under `CC(C)CSCCCNC(=O)C1CCOCC1`, 6.54%; under `CSCC[C@H](NC(C)=O)c1nc(CCc2ccccc2)n[nH]1`, -47.9%.
Under `CCn1c(Cn2cncn2)nnc1C1CCN(C2CCOCC2)CC1` stands 15.7%; under `C1CC(c2noc(C3CC3)n2)N(Cc2nnc(C3CC3)o2)C1` (centres undefined), 15.75%; under `CC(C)c1noc(CCNC(=O)N2CCC(O)(C(F)(F)F)C2)n1` (centres undefined), 36.5%.
Turning to `Cc1ccc(NC(=O)NCC2(O)CCCC2)cc1C`, the INHIBITION is -108%.
To `CC(Cn1cncn1)NC(=O)NCc1csc(N(C)C)n1` (centres undefined) belongs 23.6%; to `CC(NCc1c(C(C)C)nn(C)c1N1CCOCC1)C(=O)N(C)C` (centres undefined), 19.45%.
In the case of `COc1ccc(CC(=O)N2CC[C@@H](OC)[C@@H]2Cc2cccnc2)cc1`, the INHIBITION is given as 38.5%.
To `CSc1ccc(-c2nc(CN3C[C@@H](C)NC[C@@H]3C)c(C)o2)cc1` belongs 24%; to `OCCNC1CSCCc2ccccc21` (centres undefined), -56.6%; to `CN(C)C(=O)c1c[nH]nc1C1CCN(S(=O)(=O)c2ccc(Cl)cc2)CC1`, 24.8%.
For the compound `CCc1noc(CN2CCN(c3nccs3)CC2)n1`, the INHIBITION was 19.5%.
To `CCCS(=O)(=O)c1ccc(N2CCC(Cc3ccccc3)CC2)nn1` belongs 23.7%; to `CC(C)Oc1ncnc2c1CCN(Cc1cccs1)CC2`, 40.7%; to `O=C(c1ccccn1)N1CCC(S(=O)(=O)c2ccccc2)C1` (centres undefined), 45.5%.
`CC(=O)NC1CCN(C(=O)Nc2ccc(SC(F)F)cc2)CC1`: the INHIBITION is listed as 73.5%.
For the compound `COCCCC1(C(=O)O)CCCN(C(=O)c2ccc(Cl)cc2F)C1` (centres undefined), the INHIBITION stood at 39.3%.
Take `O=C([C@H]1CCCO1)N1CCC2(CCCN(CCOc3ccccc3)C2)C1` (some centres undefined): the INHIBITION came to 12.4%.
Under `COCCn1cnc2c(F)cc(Br)cc2c1=O` stands 47.4%.
Under `Cc1sc2ncnc(N3CCC(N(C)Cc4cnn(C)c4)CC3)c2c1C` stands 61.2%; under `O=C(NC1CCCC1)c1ccnc(C2CCNCC2)c1`, -11.3%.
Under `CCc1ccc(CN2CCC(c3ccccc3C(=O)O)C2)nc1` (centres undefined) stands -8.66%; under `CCc1ccc2c(c1)C(CCNC(=O)Cc1cccc(F)c1)C(=O)N2` (centres undefined), 37.8%; under `CCc1cc(-c2ccnc3c2ccn3C)nc(N2CCOCC2)n1`, 51.5%.
`Cc1csc2nc3n(c(=O)c12)CCN(Cc1c[nH]cn1)CC3`: the INHIBITION came out at 17.1%.
Under `CCN(C(=O)Nc1cc(C)on1)C(C)c1cccc(O)c1` (centres undefined) stands -2.43%; under `CCc1nn(C)c(Cl)c1CN1CCN(c2ccc(C(N)=O)cn2)CC1`, 40.7%; under `CS(=O)(=O)Cc1cc(Cl)c2c(c1)OCCCO2`, 50.1%.
To `Cc1c(C)n(-c2ccccn2)c2nc3c(c(N)c12)CCCCC3` belongs 32.2%; to `Cc1ccc(C)c(Oc2cc(-n3nc(C)c(C#N)c3N)nc(C)n2)c1`, 55.6%; to `CCN1C(=O)C[C@@H]2[C@@H]1CCN2S(=O)(=O)Cc1ccc(C)cc1`, -17.1%.
Under `CC(C)N1C(=O)CC(N2CCN(c3ccc(F)cc3)CC2)C1=O` (centres undefined) stands 14.3%; under `O=C(NCc1ccco1)c1[nH]nc2c1CS(=O)(=O)CC2`, 48.2%; under `COc1ccsc1C(=O)N1CCCC(n2nc(C)cc2C)C1` (centres undefined), -5.25%.
As to `O=S(=O)(Cc1ccccc1F)NCCN1CCOCC1`, the INHIBITION is -11.9%.
On to `COC[C@@]12CC[C@@H](N3CCOCC3)C[C@H]1CCN(c1cnccn1)C2`, for which the INHIBITION is recorded as -15.1%.
Under `CC(C)c1noc(-c2ccnc(-n3cnc(C(=O)O)c3)c2)n1` stands -8.35%.
Under `O=C(Cc1ccc2c(c1)CCO2)N1CCN(c2ccccn2)CC1` stands -13.5%.
For the compound `Cc1nnc2n1CCN(Cc1nc(-c3ccoc3)no1)C2`, the INHIBITION is given as -16.75%.
Turning to `C=c1ccoc1=C1NN=C(CNCCn2cccn2)O1`, the INHIBITION is recorded as 34.1%.
To `O=C1CC(NCc2ccccn2)CN1CCc1ccc(F)cc1` (centres undefined) belongs 17.8%.
Consider `COc1ncc(CN2CCC3(CCCN(CC4CCC4)C3)C2)cn1` (centres undefined), for which the INHIBITION is on record as 17.8%.
As to `CCc1cc(O)nc(C2CCCN2C(=O)c2cc(CC)on2)n1` (centres undefined), the INHIBITION was 51.5%.
Turning to `COC(=O)CN(C(=O)c1cc(C)c(F)cc1F)c1cccc(C)n1`, the INHIBITION was 61.7%.
To `CCCc1nnc2sc(CC3CN(Cc4ccccc4)CCO3)nn12` (centres undefined) belongs 59.2%; to `COc1c(C2CCCN2CC(=O)Nc2cc(C)on2)c(C)nn1C` (centres undefined), -102%; to `CC(NC(=O)NCCCn1cncn1)c1ccc2c(c1)OCCO2` (centres undefined), 21.8%.
Under `CCc1nc(CS(=O)(=O)Cc2noc(C3CC3)n2)cs1` stands 34%.
Regarding `O=C(Cc1cccs1)N1CCCC(CNS(=O)(=O)Cc2ccccc2)C1` (centres undefined), the INHIBITION stood at 73.6%.
Under `CC(C)Oc1ncccc1CNC(=O)c1cnccn1` stands 7.12%; under `CNC(=O)CN1CCCC12CCN(C(=O)c1ccc(F)cc1)CC2`, 42.4%.
To `CCOc1ccc(C(=O)N2CCCC2Cn2cc(C)cn2)cn1` (centres undefined) belongs 28.55%.
To `Cc1ccnc(N2CCC(C(N)=O)CC2)n1` belongs 63.4%; to `CCc1cnc(C(C)NC(=O)N2CCCN(CC(F)F)CC2)s1` (centres undefined), -37.8%; to `O=C(c1ccncc1)N1CCC2(CC1)CC(Oc1cccnc1)CO2` (centres undefined), 35.8%.
With `Cc1cc(CN2CCN(CC(O)c3cccc(F)c3)CC2)no1` (centres undefined), the INHIBITION was -17.6%.
With `Cc1nccn1[C@@H]1CC[C@@H](NC(=O)CCCn2cncn2)[C@H]1O`, the INHIBITION is reported as 25.071%.
Under `CC(=O)N1C[C@H](c2cc(O)nc(C)n2)[C@@H](c2ccccc2F)C1` stands 12.45%; under `COc1ccc2[nH]cc(-c3ccnc(NC4CCCC4)n3)c2c1`, 90.1%.
Under `CC(C)[C@H](N)c1nnc(SCC(=O)Nc2ccc(Br)cc2)o1` stands 25.3%.
